The list is not random: actives were taken first. Their share in the collection is about 20%.
CHX counter = Cycloheximide Counterscreen for Small Molecule Inhibitors of Shiga Toxin; cell reporter, cycloheximide protein synthesis inhibition counterscreen; max response, %; actives 12% (n = 300,000); AID 2314, 2010; in the data active = max response mostly above about 13%, no sharp cut-off; inactive = mostly below about 14%; note: read at 38.3 µM for the half of the compounds with a filed dose
Pf growth 96h = Primary qHTS for delayed death inhibitors of the malarial parasite plastid, 96 hour incubation; P. falciparum luciferase reporter growth, 96 h; Potency, µM (titrated, usually from 28.7 µM), actives largely listed as inhibitors; actives 6.9% (n = 320,000)
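P. falciparum expressing integrated firefly luciferase, in erythrocytes at 2% hematocrit, 0.05% parasitemia, incubated with compounds 96 h at 37 C, 5% CO2. Growth inhibition read as loss of luminescence; two-generation exposure targets delayed-death apicoplast inhibitors.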
HCMV inh = qHTS Assay for inhibitors of the human cytomegalovirus (HCMV); actives 4.5% (n = 410,000); activity change, negative = inhibition, % at 57.5 µM; HFF cells, HCMV-luciferase reporter, 72 h; hits give low values; in the data active = activity change below about -60%; inconclusive = no clear call, values can overlap the other calls; inactive = above about -39%
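Steps: HFFs plated, 16 h 37C; compounds added; HCMV-luciferase added to MOI 1 PFU/cell; 72 h 37C; OneGlo reagent, 5 min room temperature; luminescence read, normalized to controls.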
Pf growth 48h = Primary qHTS for delayed death inhibitors of the malarial parasite plastid, 48 hour incubation; P. falciparum luciferase growth in erythrocytes, 48 h; Potency, µM (doses to about 28.7 µM), actives largely listed as inhibitors; actives 5.9% (n = 310,000); AID 504832, 2011
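Parasite viability was followed by luminescence of a genomically integrated firefly luciferase. Cultures held 0.1% parasitemia at 2% hematocrit (final), incubated under 5% CO2 at 37 C.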
Shiga toxin inh = A qHTS for Small Molecule Inhibitors of Shiga Toxin. Vero cells, Shiga toxin protein synthesis inhibition reporter. inhibition, % at 38.7 µM. actives 9.2% (n = 290,000). AID 2315, 2010; in the data active = inhibition mostly above about 28%, no sharp cut-off; inactive = mostly below about 43%
Of the large screens only hits and unclear results are named; the others gave an inactive call. Unless noted, calls come from the whole dose curve; as a rule, active = well fitted inhibition curve with a large enough effect; inconclusive = small, poorly fitted or top-dose-only effect, or another doubt; inactive = no such curve, though single readings can be large or run the other way.

CCN=C1SC(CC(=O)Nc2ccc(N3CCOCC3)cc2)C(=O)N1CC (centres undefined)	none (no result: Pf growth 96h)
CC(SCc1ccccc1)C(=O)N/N=C/c1ccc(OCC(=O)NCc2ccco2)cc1 (centres undefined)	Pf growth 96h 1.7µM
Nc1ccc2oc(-c3cccc4ccccc34)nc2c1	none (no result: Pf growth 96h)
O=C(CSc1nc2ccccc2c(=O)n1-c1ccccc1F)NC1CCS(=O)(=O)C1 (centres undefined)	none (no result: CHX counter, Shiga toxin inh)
COc1ccccc1OCC(=O)Nc1nnc(C2CCCC2)s1	CHX counter 15
CCOc1nc(Nc2ccccc2F)nc(OCC)n1	CHX counter 20, Pf growth 96h inconclusive
COC(=O)c1ccccc1NC(=O)Nc1ccc2c(c1)OCO2	CHX counter 16 (no result: Pf growth 48h)
CCCCC(=O)O[C@]1(C(=O)CO)[C@H](C)C[C@H]2[C@@H]3CCC4=CC(=O)C=C[C@]4(C)[C@@]3(F)[C@@H](O)C[C@@]21C	Pf growth 96h inconclusive, Pf growth 48h inconclusive (no result: HCMV inh)
CCCn1c(SCC(=O)Nc2cc(Cl)ccc2Cl)n[nH]c1=O	Pf growth 96h 1.2µM, Pf growth 48h inconclusive
CCOc1cccc(Nc2nn(-c3ccc(OC(F)(F)F)cc3)nc2C(C)=O)c1	none (no result: CHX counter, Pf growth 96h, Pf growth 48h, Shiga toxin inh)
COc1ccc(CNC(=O)c2cnc3sc(N4CCC(C)CC4)nn3c2=O)c(OC)c1	none (no result: CHX counter, Pf growth 96h, Pf growth 48h, Shiga toxin inh)
CCOC(=O)c1ccccc1NC(=O)CSc1nc2ncccc2o1	none (no result: CHX counter, Pf growth 96h, Pf growth 48h, Shiga toxin inh)
COc1ccc(C(=O)n2c(SC)nc3cc4c(cc32)OCCO4)cc1	CHX counter 49, Shiga toxin inh 52
COc1ccc(NC(=S)NCC(c2ccco2)N2CCCC2)cc1 (centres undefined)	Pf growth 96h inconclusive
O=C(CSc1nc2[nH]ncc2c(=O)n1-c1ccc(Cl)c(Cl)c1)NCc1ccccc1Cl	Pf growth 96h inconclusive, HCMV inh inconclusive, Pf growth 48h inconclusive
Cc1ccc(C(=O)/C=C/Nc2ccc3c(c2)OCO3)cc1	CHX counter 61, Pf growth 96h inconclusive, Shiga toxin inh 164
CCc1cccc(C)c1Nc1c(-c2cccs2)nc2nc(C)cc(C)n12	none (no result: CHX counter, Pf growth 96h, Pf growth 48h, Shiga toxin inh)
C[C@H]1C[C@H]2[C@@H]3CCC4=CC(=O)C=C[C@]4(C)[C@@]3(Cl)[C@@H](O)C[C@]2(C)[C@@]1(O)C(=O)CO	Pf growth 96h inconclusive
CC(=O)c1c(C)oc2c1cc(NS(=O)(=O)c1ccc(Cl)c(C)c1)c1ccccc12	none (no result: CHX counter, Pf growth 96h, Pf growth 48h, Shiga toxin inh)
O=C(Nc1ccccc1)c1cc(C2COCCN2C(=O)c2cccs2)on1 (centres undefined)	HCMV inh -85 (no result: CHX counter, Pf growth 96h, Pf growth 48h, Shiga toxin inh)
O=C(O)Cc1ccc(Oc2ncc(C(F)(F)F)cc2Cl)cc1	none
Cc1cccc(NCc2cc(Cl)ccc2O)n1	Pf growth 48h 6.6µM
CCOC(=O)c1c(-c2ccccc2)c2cc(OC)ccc2n1CCCN(C)C	Pf growth 48h 9.28µM
CC(=NOC(=O)C1CCCCC1)c1nccs1	none (no result: CHX counter, Pf growth 96h, Pf growth 48h, Shiga toxin inh)
O=C(NC1CCCCCCC1)c1ccco1	CHX counter 18.0, Shiga toxin inh 43.0 (no result: Pf growth 96h)
c1ccc(C2Nc3ccccc3-c3nc4ccccc4n32)nc1 (centres undefined)	none
CC(C)=CCC/C(C)=C/CC(C)(C)CNCCN1CCNCC1	Pf growth 96h 4.7µM, Pf growth 48h 4.7µM (no result: HCMV inh)
O=C(c1cc2cc(Cl)ccc2[nH]1)N1CCN(c2ccccn2)CC1	none (no result: Shiga toxin inh)
O=C(CCCn1c(=S)[nH]c2cc3c(cc2c1=O)OCO3)N1CCN(c2ccc(Cl)cc2)CC1	HCMV inh -86
Cc1nc(-c2ccccc2)sc1C(=O)/C=C/c1ccc(Cl)cc1	Pf growth 96h inconclusive, Pf growth 48h inconclusive
CC(C)=CCC/C(C)=C/CCC(C)NCCN1CCNCC1 (centres undefined)	Pf growth 96h inconclusive, Pf growth 48h 13µM (no result: HCMV inh)
CCOc1ccc(C(=O)NCc2cccs2)cc1	Pf growth 96h 0.66µM, Shiga toxin inh 83
Cc1ccnc(NCc2cc(Cl)cc(Cl)c2O)c1	none (no result: CHX counter, Pf growth 96h, Pf growth 48h, Shiga toxin inh)
CCCNc1ncnc2c1c(-c1ccccc1)cn2-c1ccccc1	none (no result: CHX counter, Pf growth 96h, Pf growth 48h, Shiga toxin inh)
OCC1(Cc2cccc(C(F)(F)F)c2)CCN(Cc2cc(F)cc(F)c2)CC1	Pf growth 96h inconclusive, HCMV inh -62, Pf growth 48h inconclusive
COc1cc(/C=C2\SC(=O)NC2=O)ccc1Oc1ccc([N+](=O)[O-])cc1[N+](=O)[O-]	HCMV inh -75, Pf growth 48h inconclusive
COC(=O)c1ccccc1NC(=O)Cn1c(=O)n(CCC(=O)NCc2ccccc2OC)c(=O)c2ccccc21	none (no result: CHX counter, Pf growth 96h, Pf growth 48h, Shiga toxin inh)
CCCCCCNC(=O)N[C@@H](C(=O)NCCC[C@H]1CN2C(=NC[C@@H]2Cc2ccccc2)N1CCc1cccc(OC)c1)C(C)C	Pf growth 96h 1.3µM, Pf growth 48h 13µM (no result: HCMV inh)
CCC1(c2ccccc2)SCC(c2ccccc2)=NC1=O (centres undefined)	none (no result: CHX counter, Pf growth 96h, Pf growth 48h, Shiga toxin inh)
Cc1c(CCO)sc[n+]1CC(=O)OCCC12CC3CC(CC(C3)C1)C2	Pf growth 96h 1µM, HCMV inh inconclusive, Pf growth 48h 5.2µM
COc1ccc(NC(=O)Nc2nc(C(N)Cc3ccc(C(F)(F)F)cc3)cs2)cc1 (centres undefined)	HCMV inh -103 (no result: CHX counter, Pf growth 96h, Pf growth 48h, Shiga toxin inh)
CN(CC(=O)Nc1ccc(F)c(F)c1)S(=O)(=O)c1cccc2cccnc12	Pf growth 96h 13µM
Cc1c(NC(=O)c2ccc(N3CCCC3)c([N+](=O)[O-])c2)cccc1-c1nc2ccccc2s1	Pf growth 96h inconclusive, Pf growth 48h 10µM
COC(=O)c1ccc(CSc2nc3ccccc3[nH]2)o1	CHX counter 11
CC(C)c1ccccc1NC(=O)Nc1ccc2c(c1)OCO2	Pf growth 96h inconclusive
CCSc1nnc(NC(=O)C2CCN(C(=O)c3ccc(F)cc3)CC2)s1	none (no result: CHX counter, Pf growth 96h, Pf growth 48h, Shiga toxin inh)
CN(C)c1ccc(/C=C(\C#N)C(=O)NCc2ccco2)cc1	CHX counter 50, Shiga toxin inh 85 (no result: HCMV inh)
O=C(Nc1ccc(F)c(Cl)c1)C1CC2CCC1C2 (centres undefined)	none (no result: CHX counter, Pf growth 96h, Pf growth 48h, Shiga toxin inh)
COC(=O)c1ccc(CSc2nc3ccc(S(N)(=O)=O)cc3[nH]2)cc1	none
O=C(CSc1nnc(NC(=O)c2ccco2)s1)Nc1cccc(F)c1	CHX counter 32, Shiga toxin inh 78
CCOc1ccc(CC(=O)Nc2ccc3nc(N4CCCCC4)cc(C)c3c2)cc1OCC	none (no result: CHX counter, Pf growth 96h, Pf growth 48h, Shiga toxin inh)
COC(=O)c1sc(NC(=O)c2ccoc2C)nc1C	CHX counter 26, Shiga toxin inh 16
COC(=O)/C=C1/N/C(=N\c2nc(C)cc(C)n2)N(c2ccc(Cl)cc2)C1=O	none
COc1ccc(-c2coc3cc(OC)ccc3c2=O)cc1	none (no result: CHX counter, Pf growth 96h, Pf growth 48h, Shiga toxin inh)
COc1cc(Cl)cc(C=O)c1OCC(=O)O	none
COc1ccccc1NC(=O)/C(C#N)=C/c1ccncc1	none
CC(C)n1cc(/C=N/Nc2ccc(Cl)c(C(=O)O)c2)c2ccccc21	CHX counter 49 (no result: HCMV inh, Shiga toxin inh)
Cc1nc(-c2coc3cc(O)c(C)cc3c2=O)cs1	CHX counter 21.3 (no result: Pf growth 96h)
O=C(NC1CCCCC1)c1ccc(NS(=O)(=O)c2cccc3cccnc23)cc1	Pf growth 48h inconclusive
CN(C)S(=O)(=O)c1cccc(C(=O)Nc2cc(S(=O)(=O)N3CCOCC3)ccc2N2CCCC2)c1	none (no result: CHX counter, Pf growth 96h, Pf growth 48h, Shiga toxin inh)
